Inconclusive results are not listed. Calls of active or inactive are those of the source. Unless noted, the call rests on the fitted dose curve; in most records, active means well fitted curve in the direction sought with a large enough effect; inconclusive means small, poorly fitted or top-dose-only effect, or another doubt; inactive means no such curve, though single readings can be large; an effect the other way counts as inactive or inconclusive.

Here are results for 29 molecules from PubChem BioAssay (NCATS).

For assay [1], the target named is Aldehyde dehydrogenase, mitochondrial (Homo sapiens) (UniProt P05091). Description: qHTS for Inhibitors of the Aldehyde Dehydrogenase Family (ALDH2) Confirmatory screens (AID 2061303; active means well fitted inhibition curve with a large enough effect; title and protocol of this record describe different tests; further: nearly all actives have a fitted effect of over 45% in size; further: potency means the concentration at half of the fitted maximal effect). The conditions noted are these: ALDH inhibition qHTS; series mostly up to 45.4 µM.
Assay [2] is described as follows: qHTS for Inhibitors of the Aldehyde Dehydrogenase Family (ALDH1A2, ALDH1A3, ALDH2, ALDH3A1) (AID 2061307). Further: nearly all actives have a fitted effect of over 50% in size. On Potency: test system not described further here; potency means the concentration at half of the fitted maximal effect. The conditions noted are these: ALDH inhibition qHTS; series mostly up to 50.3 µM. (Quantitative high-throughput screening tests each substance at several concentrations.)
Assay [3] has as its target Aldehyde dehydrogenase, mitochondrial (Homo sapiens) (UniProt P05091). Briefly: qHTS for Inhibitors of the Aldehyde Dehydrogenase Family (ALDH2) Primary screen (AID 2061308). Further: nearly all actives have a fitted effect of over 55% in size. Further: potency means the concentration at half of the fitted maximal effect. The note with it: ALDH2 enzyme inhibition qHTS, 1536-well; series mostly up to 56 µM.
Assay [4] addresses Retinaldehyde dehydrogenase 3 (Homo sapiens) (UniProt P47895). Briefly: qHTS for Inhibitors of the Aldehyde Dehydrogenase Family (ALDH1A3) Confirmatory screens (AID 2061311). Further: nearly all actives have a fitted effect of over 60% in size. Further: potency means the concentration at half of the fitted maximal effect. The note with it: ALDH inhibition qHTS; series mostly up to 46 µM.
The target is the same in assay [5]. Briefly: qHTS for Inhibitors of the Aldehyde Dehydrogenase Family (ALDH1A3) Primary screen (AID 2061315). The note with it: ALDH inhibition qHTS; series mostly up to 56 µM.
For assay [6], the target named is Aldehyde dehydrogenase 1A1 (Homo sapiens) (UniProt P00352). Briefly: qHTS for Inhibitors of the Aldehyde Dehydrogenase Family (ALDH1A1) Confirmatory screens (AID 2061316). Further: nearly all actives have a fitted effect of over 65% in size. Further: potency means the concentration at half of the fitted maximal effect. The note with it: ALDH inhibition qHTS; series mostly up to 47.3 µM.
In assay [7] the target is Retinal dehydrogenase 2 (Homo sapiens) (UniProt O94788). Briefly: qHTS for Inhibitors of the Aldehyde Dehydrogenase Family (ALDH1A2) Confirmation screens (AID 2061314). Further: nearly all actives have a fitted effect of over 65% in size. Further: potency means the concentration at half of the fitted maximal effect. The conditions noted are these: ALDH1A2 enzyme inhibition qHTS confirmation; series mostly up to 45.9 µM.

For the molecule `Cc1ccc(C)c(SC2=NS(=O)(=O)c3ccccc32)c1`, the Potency result in assay [1], in assay [2], in assay [3], in assay [4], in assay [5] and in assay [6] was “inactive” in each case.
With `N=c1c2c(ncn1-c1ccccc1)Oc1ccc3ccccc3c1C2c1ccc2c(c1)CCO2` (stereo not given), the Potency is 14.1 µM (active) in assay [1], 7.08 µM (active) in assay [2], 15.8 µM (active) in assay [4] and 31.6 µM (active) in assay [6]. In addition, the Potency entry in assay [3] and in assay [5] was “inactive” each time.
`Cc1ccc(Cl)cc1NS(=O)(=O)c1cc2c(cc1F)NC(=O)CC2`: the Potency in assay [1] is 12.6 µM (active); in assay [2] it was 28.2 µM (active); in assay [4], 12.6 µM (active). Also, the Potency entry in assay [3] and in assay [5] was “inactive” in each case.
With `O=C1CCCC2=C1C(c1[nH]ncc1Cl)NC(=S)N2` (stereo not given), the Potency result in assay [1], in assay [2], in assay [3], in assay [4] and in assay [5] was “inactive” in each case.
Turning to `Oc1cccc2cc(C3CC3)cnc12`, the Potency result in assay [1], in assay [3] and in assay [5] was “inactive” throughout. For the same molecule, the figures for the Potency in assay [2] and in assay [4] were 0.634 µM (active) and 31.6 µM (active), respectively.
Regarding `O=[N+]([O-])c1ccc(CNc2ccc([S+](=O)([O-])Nc3nccs3)cc2)c(O)c1`, the Potency entry in assay [1], in assay [2], in assay [3], in assay [4] and in assay [5] was “inactive” in each case.
As for `Cc1ccc(Nc2nc(C#N)nc(NC3CCCC3)n2)cc1`, the Potency entry in assay [1], in assay [2], in assay [3], in assay [4] and in assay [5] was “inactive” each time.
`O=C1c2ccccc2C(=O)N1c1ncccc1O`: the Potency result in assay [1], in assay [2], in assay [3], in assay [4], in assay [5] and in assay [6] was “inactive” in each case.
On to `COc1ccc(C2=Nn3c(nnc3-c3ccc(OC)c(OC)c3)SC2)c(OC)c1`, for which the Potency result in assay [1], in assay [2], in assay [3], in assay [4] and in assay [5] was “inactive” in each case. In addition, the Potency in assay [6] is 6.34 µM (active).
As for `Cc1cc(C)nc(NC(=S)N2CCN(c3ccc4ccccc4c3)CC2)c1`, the Potency in assay [1] is 11.3 µM (active); in assay [2], 3.55 µM (active); in assay [3] it was 11.2 µM (active); in assay [4] it was 7.12 µM (active); in assay [7], 12.7 µM (active); in assay [6], 2.83 µM (active).
Regarding `COc1ccc(C2=Nn3c(nnc3-c3ccccc3C)SC2)cc1`, the Potency entry in assay [1], in assay [2], in assay [3], in assay [4] and in assay [5] was “inactive” in each case.
With `CCOc1ccc(C(=O)Nc2ccc(-c3nc4ccccc4[nH]3)cc2)cc1`, the Potency result in assay [1], in assay [2], in assay [3], in assay [4], in assay [5] and in assay [6] was “inactive” each time.
For `CCOC(=O)c1cccc(-n2cccc2/C=C2\NC(=O)N(CC(=O)O)C2=O)c1`, the Potency result in assay [1], in assay [2], in assay [3], in assay [4] and in assay [5] was “inactive” each time.
Consider `O=C(Nc1ccc2ccccc2c1)Nc1nnc(-c2cccnc2)s1`, for which the Potency result in assay [1], in assay [2], in assay [3] and in assay [5] was “inactive” in each case. The Potency in assay [7] was 12.7 µM (active).
Turning to `O=C(Nc1ccc(Cl)c(Cl)c1)Nc1nnc(NC2CCNCC2)s1`, the Potency result in assay [1], in assay [2], in assay [3] and in assay [6] was “inactive” throughout. In assay [4], the Potency was 11.3 µM (active).
Turning to `O=C(Cc1ccc(Cl)c(Cl)c1)Nc1ccc(S(=O)(=O)Nc2cccc(C(=O)O)c2)cc1`, the Potency result in assay [1], in assay [2], in assay [3], in assay [4], in assay [5] and in assay [6] was “inactive” throughout.
Turning to `O=C(Nc1ncc(Cc2ccc(C(F)(F)F)cc2)s1)c1ncc(-c2ccccc2)[nH]1`, the Potency entry in assay [1], in assay [2], in assay [3], in assay [7] and in assay [5] was “inactive” each time.
With `Cc1cc(=O)oc2c(C=O)c(O)ccc12`, the Potency result in assay [1], in assay [2] and in assay [3] was “inactive” throughout. The Potency in assay [4] was 12.7 µM (active); in assay [6], 8.96 µM (active).
As to `Cc1cc2c(s1)c(C=O)c(C(=O)NCc1ccccc1F)n2C`, the Potency result in assay [1], in assay [3], in assay [7] and in assay [5] was “inactive” throughout. The Potency in assay [2] was 1.27 µM (active).
With `CCCCNc1nc(C#N)nc(Nc2ccccc2)n1`, the Potency in assay [1] was 2.51 µM (active); in assay [2] it was 0.501 µM (active). Further, the Potency result in assay [3], in assay [7] and in assay [5] was “inactive” in each case.
Consider `O=C(O)c1cccc(-n2cccc2)c1`, for which the Potency entry in assay [1], in assay [2], in assay [3], in assay [4], in assay [5] and in assay [6] was “inactive” each time.
In the case of `CN(C)CCCNc1ncnc2ccc(-c3ccc4c(c3)OCO4)cc12`, the Potency entry in assay [1], in assay [2], in assay [3], in assay [4], in assay [5] and in assay [6] was “inactive” in each case.
Turning to `CN1CCN(C2CCN(Cc3ccc(O)c4ncccc34)CC2)CC1`, the Potency result in assay [1], in assay [2], in assay [3] and in assay [7] was “inactive” throughout.
As to `O=C(c1ccccc1)N1CCN(c2nc(-c3ccc(Br)cc3)cs2)CC1`, the Potency in assay [1] and in assay [2] was 15.8 µM (active) in each case. The Potency result in assay [3], in assay [7] and in assay [5] was “inactive” each time.
Take `Cc1cccc(C[C@H](C(=O)O)N2C(=O)c3ccc(C(=O)O)cc3C2=O)c1`: the Potency result in assay [1], in assay [2], in assay [3], in assay [4], in assay [5] and in assay [6] was “inactive” throughout.
In the case of `Fc1cc(Nc2nc(-c3ccncc3)nc3ccccc23)ccc1N1CCNCC1`, the Potency entry in assay [1], in assay [2], in assay [3], in assay [7] and in assay [5] was “inactive” each time.
As to `Cc1ccc(NS(=O)(=O)c2ccc3c(c2)CC(=O)N3)cc1C`, the Potency entry in assay [1], in assay [2], in assay [3], in assay [4] and in assay [5] was “inactive” in each case. In assay [6], the Potency is 1.59 µM (active).
As to `COc1cccc(OC)c1C1=Nn2c(nnc2-c2ccccc2C)SC1`, the Potency entry in assay [1], in assay [2], in assay [3], in assay [7] and in assay [5] was “inactive” in each case.
As to `CCN(CC)c1cc2c(cc1S(=O)(=O)Nc1ccc(C)c(C)c1)CCC(=O)N2`, the Potency entry in assay [1], in assay [2], in assay [3], in assay [7] and in assay [5] was “inactive” in each case.
